Source: the supplement of paper PMC13380429

Tests used:
[1] = test system: Vero E6 infected with SARS-CoV-2; experiment: morphology score (similarity to uninfected cells); higher = more like uninfected cells; conditions: 24 h
[2] = test system: Vero E6 infected with SARS-CoV-2; experiment: SARS-CoV-2 infection rate relative to infected DMSO; higher = more infection, active = 60 or less; conditions: 24 h

Compound	morphology score [1]	SARS-CoV-2 infection rate [2]
CC(=O)[C@H]1CC[C@H]2[C@@H]3CC=C4C[C@@H](O)CC[C@]4(C)[C@H]3CC[C@]12C [pregnenolone] (10 µM)	-0.283	112% (inactive)
C[N+](C)(C)CCOC(=O)CCC(=O)OCC[N+](C)(C)C [succinylcholine-chloride] (10 µM)	-0.0136	110% (inactive)
COC[C@H](C)Oc1cc(O[C@@H](C)Cc2ccccc2)cc(C(=O)Nc2ccc(C(=O)O)cn2)c1 (10 µM)	-0.163	100% (inactive)
CNC(=O)c1nn(C)c2c1C(C)(C)Cc1cnc(Nc3ccc(N4CCN(C)CC4)cc3)nc1-2 (10 µM)	-0.142	112% (inactive)
Cc1ccsc1C(=CCCN1CCC[C@@H](C(=O)O)C1)c1sccc1C [tiagabine] (10 µM)	0.0772	109% (inactive)
CC#C[C@]1(O)CC[C@H]2[C@@H]3CCC4=CC(=O)CCC4=C3[C@@H](c3ccc(N(C)C)cc3)C[C@@]21C [mifepristone] (10 µM)	0.443	65.5% (inactive)
O=c1[nH]c(CCl)nc2sc3c(c12)CCCC3 (10 µM)	0.193	104% (inactive)
C[C@H]1CN(C[C@H](Cc2ccccc2)C(=O)NCC(=O)O)CC[C@@]1(C)c1cccc(O)c1 [alvimopan] (10 µM)	0.116	106% (inactive)
CCOc1ccc(Nc2nc(-c3c(C)nc4ccccn34)cs2)cc1 (0.833333 µM)	-0.00134	102% (inactive)
Cc1onc(-c2ccccc2Cl)c1C(=O)N[C@@H]1C(=O)N2[C@@H]1SC(C)(C)[C@@H]2C(=O)O [cloxacillin] (10 µM)	0.00481	99.5% (inactive)
